Reference: PubChem BioAssay (Tox21)
Several values for one entry are separate records, joined by “and”; a condition that tells them apart may be missing. Equal values may be shown once. Inconclusive results are not listed. The source holds several records for some structures; these can differ, active in one and inactive in another. Activity calls are given as the source filed them. Unless noted, calls come from the whole dose curve; as a rule, active = well fitted curve in the direction sought with a large enough effect in the repeat runs; inconclusive = weak or mixed curves; inactive = no such curve, though single readings can be large; an effect the other way counts as inactive or inconclusive.

Key:
[1] = qHTS assay to identify small molecule antagonists of the thyroid receptor (TR) signaling pathway - cell viability counter screen (AID 743064); note: nearly all actives have a fitted effect of over 50% in size; note: potency is the fitted concentration of half-maximal effect
In short: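 GH3.TRE-Luc rat pituitary cells dosed after 4 hr plating, co-stimulated with T3 at 1 nM final, incubated 23.5 h at 37 C. Viability measured in the same wells by CellTiter-Fluor fluorescence after 30 min further at 37 C.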

[2] = qHTS assay to identify small molecule antagonists of the thyroid receptor (TR) signaling pathway (AID 743065); note: nearly all actives have a fitted effect of over 55% in size; note: potency is the fitted concentration of half-maximal effect
In short: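 GH3.TRE-Luc rat pituitary cells carrying two TR response elements driving luciferase were plated for 4 h, given compound plus 1 nM T3 (final), and incubated 23.5 h at 37 C. ONE-Glo luminescence measured reporter inhibition; CellTiter-Fluor fluorescence tracked cytotoxicity.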

[3] = test system: thyroid hormone receptor (rat, GH3 cells); experiment: qHTS assay to identify small molecule agonists of the thyroid receptor (TR) signaling pathway (AID 743066; calls by dose curve; note: potency is the fitted concentration of half-maximal effect)
[4] = target: Estrogen receptor (Homo sapiens) (UniProt P03372); experiment: qHTS assay to identify small molecule antagonists of the estrogen receptor alpha (ER-alpha) signaling pathway (AID 743069; active = well fitted curve in the direction sought with a large enough effect in the signal ratio in the repeat runs, not every such curve was filed as active; the % refers to the signal ratio)
In short: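 Screening used a UAS-driven beta-lactamase reporter integrated into HEK293 cells expressing ER-alpha, stimulated with 17beta-estradiol alongside test compounds over 18 hr at 37C; signal came from LiveBLAzer B/G FRET fluorescence.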

[5] = qHTS assay to identify small molecule antagonists of the estrogen receptor alpha (ER-alpha) signaling pathway - cell viability counter screen (AID 743074; calls by dose curve; note: nearly all actives have a fitted effect of over 45% in size)
[6] = target: Estrogen receptor (Homo sapiens) (UniProt P03372); experiment: qHTS assay to identify small molecule agonists of the estrogen receptor alpha (ER-alpha) signaling pathway (AID 743075; calls by dose curve)
[7] = target: Estrogen receptor (Homo sapiens) (UniProt P03372); experiment: qHTS assay to identify small molecule agonists of the estrogen receptor alpha (ER-alpha) signaling pathway using the BG1 cell line (AID 743079); note: nearly all actives have a fitted effect of over 20% in size; note: potency is the fitted concentration of half-maximal effect
[8] = qHTS assay to identify small molecule antagonists of the estrogen receptor alpha (ER-alpha) signaling pathway using the BG1 cell line (AID 743080; calls by dose curve;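 note: BG1 cells stimulated with 17beta-estradiol alongside compound; series mostly up to about 70 µM; nearly all actives have a fitted effect of over 25% in size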)
In short: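 BG1-Luc-4E2 cells (endogenous full-length ER-alpha, stable 4×ERE-luciferase) were starved 5 days in phenol-red-free medium with 10% charcoal-stripped FBS, plated 24 h, then given compound plus 17beta-estradiol for 21.5 h at 37 C; ONE-Glo luminescence read after 30 min.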

[9] = qHTS assay to identify small molecule antagonists of the estrogen receptor alpha (ER-alpha) signaling pathway using the BG1 cell line - cell viability counter screen (AID 743081);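 note: compound given together with 17beta-estradiol as the ER stimulus; series mostly up to about 70 µM; nearly all actives have a fitted effect of over 45% in size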
[10] = target: Aromatase (Homo sapiens) (UniProt P11511); experiment: qHTS assay to identify aromatase inhibitors (AID 743083); note: series mostly up to about 70 µM; nearly all actives have a fitted effect of over 55% in size
[11] = qHTS assay to identify aromatase inhibitors - cell viability counter screen (AID 743084);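 note: cells stimulated with testosterone during compound exposure; nearly all actives have a fitted effect of over 55% in size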; note: potency is the fitted concentration of half-maximal effect
[12] = target: Aryl hydrocarbon receptor (Homo sapiens) (UniProt P35869); experiment: qHTS assay to identify small molecule that activate the aryl hydrocarbon receptor (AhR) signaling pathway (AID 743085); note: nearly all actives have a fitted effect of over 15% in size; note: potency is the fitted concentration of half-maximal effect;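 for activation: HG2L7.5c1 human HepG2 liver cells with stably integrated DRE-driven firefly reporter; series mostly up to about 70 µM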
In short: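 HepG2 cells stably carrying a 20-DRE firefly luciferase reporter (HG2L7.5c1) treated with compound for 24 hr at 37C. Luciferase read by ONE-Glo luminescence, with CellTiter-Fluor viability read first.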

[13] = qHTS assay to identify small molecule that activate the aryl hydrocarbon receptor (AhR) signaling pathway - cell viability counter screen (AID 743086);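 note: HepG2 liver cells carrying the AhR DRE luciferase reporter; series mostly up to about 70 µM; nearly all actives have a fitted effect of over 45% in size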
In short: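 HepG2-AhR-luc (HG2L7.5c1) cells, 4000/well, were preincubated 5 h at 37C, exposed to compound in qHTS format for 24 hr at 37C, then given CellTiter-Fluor for 30 min; viability was read as fluorescence in the reporter wells.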

[14] = target: Peroxisome proliferator-activated receptor gamma (Homo sapiens) (UniProt P37231); experiment: qHTS assay to identify small molecule agonists of the peroxisome proliferator-activated receptor gamma (PPARg) signaling pathway (AID 743094; active = well fitted activation curve with a large enough effect in the signal ratio in the repeat runs, not every such curve was filed as active; the % refers to the signal ratio)
In short: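 Fluorescence-based beta-lactamase readout in HEK293H PPARg UAS-bla cells after 17 h compound exposure (37C) and 1 h B/G FRET substrate incubation at room temperature.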

[15] = target: Peroxisome proliferator-activated receptor gamma (Homo sapiens) (UniProt P37231); experiment: qHTS assay to identify small molecule antagonists of the peroxisome proliferator-activated receptor gamma (PPARg) signaling pathway (AID 743191; calls by dose curve; note: series mostly up to about 63 µM; nearly all actives have a fitted effect of over 30% in size)
In short: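 GeneBLAzer PPARg UAS-bla HEK293H cells carrying a UAS-driven beta-lactamase reporter were plated at 3000 cells/well, preincubated 5 h at 37C, then given compound for 17 h at 37C; LiveBLAzer B/G FRET substrate was read after 1 h at room temperature.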

[16] = qHTS assay for small molecule agonists of the antioxidant response element (ARE) signaling pathway (AID 743202; active = well fitted activation curve with a large enough effect in the signal ratio in the repeat runs, not every such curve was filed as active; the % refers to the signal ratio; note: potency is the fitted concentration of half-maximal effect)
In short: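 Steps: seed ARE-bla HepG2 cells (2,000/well); incubate 5 h at 37 C; add compounds by pin tool; incubate 16 h at 37 C; add FRET substrate; read fluorescence after 2 h at RT.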

[17] = qHTS assay for small molecule agonists of the antioxidant response element (ARE) signaling pathway - cell viability counter screen (AID 743203; calls by dose curve; note: nearly all actives have a fitted effect of over 55% in size)
In short: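 Parallel cytotoxicity read-out for the ARE-bla screen: HepG2 reporter cells, 16 hrs with compounds, then CellTiter-Glo luminescence.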

[18] = qHTS assay for small molecule activators of the heat shock response signaling pathway (AID 743210; active = well fitted activation curve with a large enough effect in the signal ratio in the repeat runs, with a control signal flat, not every such curve was filed as active; the % refers to the signal ratio;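 note: HeLa cells with beta-lactamase reporter driven by heat shock elements; series mostly up to about 63 µM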)
In short: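 Activation of heat shock element-controlled beta-lactamase expression is measured in HeLa cells by LiveBLAzer FRET fluorescence, with compound exposure lasting 5 h at 37 C and substrate loading 2.5 h at room temperature.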

[19] = qHTS assay to identify small molecule antagonists of the peroxisome proliferator-activated receptor gamma (PPARg) signaling pathway - cell viability counter screen (AID 743194); note: nearly all actives have a fitted effect of over 55% in size
In short: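 PPARg-UAS-bla HEK293H cells were plated, rested 5 h at 37 C, then treated with compounds plus rosiglitazone (50 nM final) for 17 h at 37 C; viability was then read by CellTiter-Glo luminescence after 30 min at room temperature.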

[20] = qHTS assay for small molecule activators of the heat shock response signaling pathway - cell viability counter screen (AID 743209); note: nearly all actives have a fitted effect of over 50% in size
In short: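 To flag cytotoxic compounds, HSE-bla HeLa cells plated at 1500 cells/well were dosed for 5 h at 37 C, followed by the reporter FRET read and then CellTiter-Glo, with luminescence recorded 30 min after reagent addition.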

Measured: Potency

Sequence of Aryl hydrocarbon receptor (Homo sapiens) (P35869 whole entry, looked up): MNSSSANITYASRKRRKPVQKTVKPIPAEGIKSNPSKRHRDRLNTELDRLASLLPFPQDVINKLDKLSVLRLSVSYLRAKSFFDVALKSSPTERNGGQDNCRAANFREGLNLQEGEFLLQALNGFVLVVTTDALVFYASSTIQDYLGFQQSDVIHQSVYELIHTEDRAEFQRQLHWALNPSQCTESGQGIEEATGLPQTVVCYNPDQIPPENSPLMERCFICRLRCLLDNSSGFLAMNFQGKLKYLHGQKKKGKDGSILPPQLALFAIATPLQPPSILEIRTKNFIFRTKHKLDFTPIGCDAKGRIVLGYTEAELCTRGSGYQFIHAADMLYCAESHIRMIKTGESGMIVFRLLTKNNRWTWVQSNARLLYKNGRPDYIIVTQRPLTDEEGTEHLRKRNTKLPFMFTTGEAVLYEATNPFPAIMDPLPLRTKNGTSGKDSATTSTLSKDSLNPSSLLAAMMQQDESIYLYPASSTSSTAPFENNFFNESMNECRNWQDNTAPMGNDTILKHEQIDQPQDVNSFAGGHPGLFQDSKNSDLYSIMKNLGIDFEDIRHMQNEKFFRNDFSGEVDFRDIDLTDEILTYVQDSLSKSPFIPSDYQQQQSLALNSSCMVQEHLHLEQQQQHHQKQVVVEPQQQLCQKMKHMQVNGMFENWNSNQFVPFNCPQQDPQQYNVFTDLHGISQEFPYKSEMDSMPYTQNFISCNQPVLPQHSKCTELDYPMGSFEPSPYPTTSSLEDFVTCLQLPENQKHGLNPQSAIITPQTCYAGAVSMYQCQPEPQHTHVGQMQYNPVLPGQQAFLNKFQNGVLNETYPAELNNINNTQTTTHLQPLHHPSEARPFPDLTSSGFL
Sequence of Peroxisome proliferator-activated receptor gamma (Homo sapiens) (P37231 whole entry, looked up): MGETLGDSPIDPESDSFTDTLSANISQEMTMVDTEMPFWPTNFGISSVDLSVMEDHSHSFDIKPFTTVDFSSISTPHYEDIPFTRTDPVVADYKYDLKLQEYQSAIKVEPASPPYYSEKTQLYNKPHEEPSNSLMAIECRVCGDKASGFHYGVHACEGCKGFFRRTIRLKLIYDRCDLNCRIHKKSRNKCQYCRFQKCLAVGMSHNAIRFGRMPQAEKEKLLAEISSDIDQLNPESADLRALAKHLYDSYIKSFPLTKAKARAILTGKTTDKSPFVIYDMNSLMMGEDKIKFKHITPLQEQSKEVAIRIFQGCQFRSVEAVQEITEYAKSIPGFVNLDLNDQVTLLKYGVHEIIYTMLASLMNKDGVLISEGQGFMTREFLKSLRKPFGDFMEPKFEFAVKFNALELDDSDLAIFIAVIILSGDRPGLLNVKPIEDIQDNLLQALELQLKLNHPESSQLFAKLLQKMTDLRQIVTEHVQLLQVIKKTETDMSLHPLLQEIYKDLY
Sequence of Aromatase (Homo sapiens) (P11511 whole entry, looked up): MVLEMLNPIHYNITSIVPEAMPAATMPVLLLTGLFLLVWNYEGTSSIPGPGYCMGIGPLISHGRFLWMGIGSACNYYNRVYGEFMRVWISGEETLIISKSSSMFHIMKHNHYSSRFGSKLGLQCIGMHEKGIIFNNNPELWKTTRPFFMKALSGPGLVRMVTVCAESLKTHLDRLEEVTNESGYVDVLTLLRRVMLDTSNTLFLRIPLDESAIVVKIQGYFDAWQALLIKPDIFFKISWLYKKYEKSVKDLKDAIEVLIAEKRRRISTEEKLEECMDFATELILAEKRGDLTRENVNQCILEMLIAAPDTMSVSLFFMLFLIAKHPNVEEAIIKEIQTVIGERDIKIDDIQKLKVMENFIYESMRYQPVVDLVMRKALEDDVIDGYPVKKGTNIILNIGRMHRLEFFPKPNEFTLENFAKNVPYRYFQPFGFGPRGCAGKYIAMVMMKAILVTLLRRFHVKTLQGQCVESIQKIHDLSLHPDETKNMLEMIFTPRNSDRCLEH
Sequence of Estrogen receptor (Homo sapiens) (P03372 whole entry, looked up): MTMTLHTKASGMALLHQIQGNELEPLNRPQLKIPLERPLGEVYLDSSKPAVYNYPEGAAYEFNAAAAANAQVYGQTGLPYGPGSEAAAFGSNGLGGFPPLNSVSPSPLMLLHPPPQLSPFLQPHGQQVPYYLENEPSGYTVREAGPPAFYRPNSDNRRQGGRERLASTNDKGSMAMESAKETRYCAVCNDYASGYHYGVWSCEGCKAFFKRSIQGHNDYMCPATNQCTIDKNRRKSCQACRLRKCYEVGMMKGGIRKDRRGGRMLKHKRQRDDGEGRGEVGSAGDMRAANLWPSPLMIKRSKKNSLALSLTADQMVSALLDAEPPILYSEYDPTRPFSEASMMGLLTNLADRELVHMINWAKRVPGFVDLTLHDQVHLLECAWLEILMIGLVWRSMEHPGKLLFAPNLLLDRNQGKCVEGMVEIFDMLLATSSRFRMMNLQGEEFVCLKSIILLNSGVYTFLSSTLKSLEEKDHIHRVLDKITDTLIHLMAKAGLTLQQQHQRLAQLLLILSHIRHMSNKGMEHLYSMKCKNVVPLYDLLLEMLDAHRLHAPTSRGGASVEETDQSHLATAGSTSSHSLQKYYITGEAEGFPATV

FC(F)(F)c1ccc(Cl)cc1
not listed: [19] | [20]
inactive: all other assays above

CC(C)c1cccc(C(C)C)c1O
not listed: [20]
inactive: all other assays above

O=C(O)C(Br)Br
active: [16] 0.0863 µM
not listed: [12]
inactive: all other assays above

Cc1cccc(N)c1C
inactive and 48.6 µM (active): [12]
inactive: all other assays above

OC[C@@H](O)[C@H]1O[C@@H]2O[C@H](C(Cl)(Cl)Cl)O[C@@H]2[C@H]1O
not listed: [20]
inactive: all other assays above

N#CN=C(N)N
not listed: [19]
inactive: all other assays above

Nc1ccc([As](=O)(O)O)cc1
not listed: [12] | [19] | [20]
inactive: all other assays above

CCSC(=O)N1CCCCCC1
not listed: [19] | [20]
inactive: all other assays above

O=C(O)CCCc1ccc(N(CCCl)CCCl)cc1
active: [1] 61.1 µM | [2] 30.8 µM and 27.3 µM
inactive and 30.6 µM (active): [11]
not listed: [20]
inactive: all other assays above

CCCCC(CC)C(=O)Cl (centres undefined)
not listed: [20]
inactive: all other assays above

CC(C)CCCCCCOC(=O)c1ccccc1C(=O)OCCCCCCC(C)C
not listed: [14] | [15] | [19]
inactive: all other assays above

O=[N+]([O-])c1ccc(Cl)c(Cl)c1
not listed: [19]
inactive: all other assays above

Cc1cc(O)ccc1Cl
inactive and 62.2 µM (active): [7]
inactive and 27.3 µM (active): [3]
inactive: all other assays above

CNC(=O)O/N=C/C(C)(C)SC
not listed: [18]
inactive: all other assays above

Cc1ccc(N=C=O)cc1N=C=O
active: [12] 25 µM and 1.08 µM
not listed: [4] | [6] | [7] | [8] | [18] | [20]
inactive: all other assays above

OCc1ccco1
inactive: all assays above

O=C(O)Cc1ccccc1
inactive: all assays above

CN(C)C(=O)Cl
inactive: all assays above

CCOc1ccc(N)cc1
48.7 µM (active) and inactive: [12]
not listed: [14] | [15] | [16]
inactive: all other assays above

CN(C)CCC#N
not listed: [12]
inactive: all other assays above

C[C@H]1C(=O)O[C@@H]2CCN3CC=C(COC(=O)[C@](C)(O)[C@]1(C)O)[C@H]23
inactive: all assays above

CNC(=O)O/N=C/C(C)(C)S(C)(=O)=O
not listed: [19]
inactive: all other assays above

COP(=S)(OC)Oc1ccc(SC)c(C)c1
active: [7] 48 µM | [12] 26.6 µM and 30.3 µM and 24.3 µM
not listed: [20]
inactive: all other assays above

Cc1ccc(O)c(C)c1
not listed: [16] | [19] | [20]
inactive: all other assays above

O=C(O)C1C(C(=O)O)C2(Cl)C(Cl)=C(Cl)C1(Cl)C2(Cl)Cl (centres undefined)
not listed: [14] | [15] | [20]
inactive: all other assays above

Cc1cccc(C)c1NC(=O)CN1CCCC1=O
not listed: [18]
inactive: all other assays above

COC(C)(C)CCCC(C)C/C=C/C(C)=C/C(=O)OC(C)C (centres undefined)
inactive and 60.1 µM (active): [12]
not listed: [4] | [6] | [7] | [8] | [18] | [20]
inactive: all other assays above

Nc1cccc(Cl)c1
not listed: [12] | [18] | [19] | [20]
inactive: all other assays above

C=CC(=O)OCCCCCC(C)C
80.9 µM (active) and inactive: [7]
not listed: [15] | [19]
inactive: all other assays above

COS(=O)(=O)OC
not listed: [19]
inactive: all other assays above

[N-]=[N+]=CC(=O)OC[C@H](N)C(=O)O
inactive: [1] | [2] | [3] | [5] | [9] | [13] | [16] | [17] | [20]
